Bioassay records deposited in PubChem BioAssay by Johns Hopkins Ion Channel Center.
An excerpt weighted towards active compounds, which were near 1.6% of everything screened.
KCNQ2 enhance – enhances the rat KCNQ2 potassium channel. CHO-K1 KCNQ2, FluxOR thallium flux fluorescence; active compounds read high. B-score at 10 µM. actives 0.54% (n = 310,000). AID 2239;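 active = fluorescence ratio B-score at least 3 SD of library B-scores, with initial fluorescence B-score within 3 of them, cut at about 5.3 in these data; same plate scores as AID 2156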;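 also: B-score of peak minus minimum over baseline fluorescence ratio after K+ and Tl+ stimulus; positive B-score means potentiation of KCNQ2 with more thallium influx and brighter signal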
KCNQ2 block – blocks the rat KCNQ2 potassium channel; CHO-K1 KCNQ2, FluxOR thallium flux, 20 min; active compounds read low; actives 1.1% (n = 310,000); B-score at 10 µM; O88943;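 active = fluorescence ratio B-score at most minus 3 library SDs, with starting brightness B-score within 2 library SDs, cut at about -5.5 in these data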
Kir21 conf inh – confirmation of mouse Kir2.1 potassium channel inhibitors; shares compounds with KCNQ2 enhance; Kir2.1-expressing cells, FluxOR thallium flux fluorescence; active compounds read low; Tl flux remaining, % of negative control (active compounds read low), % at 10 µM; actives 41% (n = 2,300); AID 2032;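 active = Primary-screen hit whose thallium flux fell at least 3 control SD below untreated wells in both duplicates, with normal baseline fluorescence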
Target sequence (P35561 whole entry, looked up): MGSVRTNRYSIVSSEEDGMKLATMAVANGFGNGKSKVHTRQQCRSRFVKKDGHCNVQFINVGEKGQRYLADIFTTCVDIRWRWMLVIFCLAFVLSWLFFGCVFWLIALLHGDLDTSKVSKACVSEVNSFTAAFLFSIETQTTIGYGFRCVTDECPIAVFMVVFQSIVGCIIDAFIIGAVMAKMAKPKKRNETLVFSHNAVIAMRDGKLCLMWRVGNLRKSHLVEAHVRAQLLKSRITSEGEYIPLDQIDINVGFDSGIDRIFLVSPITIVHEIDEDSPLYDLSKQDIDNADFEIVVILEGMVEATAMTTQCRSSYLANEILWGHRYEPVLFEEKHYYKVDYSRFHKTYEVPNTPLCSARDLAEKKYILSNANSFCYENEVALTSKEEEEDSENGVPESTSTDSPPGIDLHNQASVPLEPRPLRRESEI
HEK293 ctr – counter-screen for Kir2.1 inhibitors: effect in parental HEK293 cells; FluxOR signal as % of negative control (100 = no effect), % at 10 µM; actives 19% (n = 2,300); shares compounds with KCNQ2 enhance; FluxOR thallium flux fluorescence; 0% = unstimulated blank wells;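 active = dye signal at least 3 control SD above or below untreated wells in both duplicates, raw fluorescence within 3, either direction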;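 also: percent is based on the flux ratio of peak minus minimum fluorescence over baseline F0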
CHO-K1 ctr – counter-screen for KCNQ2 potentiators: effect in parental CHO-K1 cells; activity increase over 3SD of controls, % at 10 µM; FluxOR thallium flux fluorescence; zero = vehicle mean+3SD, 100% = vehicle-minus-blank window; shares compounds with KCNQ2 enhance; actives 43% (n = 1,200);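 active = signal rise of at least 3 SD above the untreated control mean, in both duplicate wells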;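 also: counter screen of KCNQ2 potentiator hits so any rise reflects channel-independent effects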
KCNQ1 sel pot – human KCNQ1 counter-target activity of KCNQ2 potentiators | shares compounds with KCNQ2 enhance | CHO KCNQ1 stable, FluxOR thallium flux fluorescence; beyond 3SD, as % of vehicle-control signal | activation over 3SD threshold, % at 10 µM | actives 28% (n = 1,200) | AID 2283;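 active = fluorescence ratio rise of at least 3 SD of vehicle wells above their mean, in both replicate wells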
KCNQ2 pot confirm – rat KCNQ2 channel potentiator confirmation. shares compounds with KCNQ2 enhance. CHO-KCNQ2 cells, FluxOR thallium flux fluorescence. potentiation, less the hit threshold, % at 10 µM. AID 2287. actives 68% (n = 1,200);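 active = fluorescence ratio rising 3 SD or more over the vehicle control mean in both replicates, plus primary screen hit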;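 also: peak minus minimum thallium fluorescence divided by baseline after K/Tl stimulus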
Kir21 spec – tests whether KCNQ2 potentiators also affect mouse Kir2.1 | shares compounds with KCNQ2 enhance | HEK293 Kir2.1, FluxOR thallium flux fluorescence | activity over 3SD threshold, % at 10 µM | actives 2% (n = 1,200);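 active = fluorescence ratio rise of at least 3 SD above the vehicle-control mean, seen in both replicates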
KCNQ2 W236L MoA – KCNQ2 potentiators acting on retigabine-insensitive rat KCNQ2 W236L mutant | shares compounds with KCNQ2 enhance | CHO KCNQ2-W236L, automated patch clamp current | current increase over 3SD of negative controls (%), active compounds read high, % at 25 µM | actives 10% (n = 940) | AID 2558;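 active = current increase at least 3 SD of the untreated controls above them in both duplicate recordings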
A number is an active result.

`C/C=C/c1ccc(OCCNCc2ccccc2)c(OC)c1` gave KCNQ2 block inactive.
For CCOC(=O)c1c(C)sc2c1N(C(=O)CCl)c1cc(Cl)ccc1S2 the results were KCNQ2 block inactive.
`COc1ccc(C(=O)NC(=S)NCCc2ccccc2)cc1` gave KCNQ2 enhance inactive and KCNQ2 block inactive.
COc1coc(C(O)CN)cc1=O (configuration not stated) was read as KCNQ2 enhance inactive and KCNQ2 block inactive.
O=C(NNC(=O)c1cc(-c2ccncc2)nc2ccccc12)Nc1ccc(F)cc1 was read as KCNQ2 enhance inactive and KCNQ2 block inactive.
For O=C(CN1CCCCC1CO)c1ccc(OC(F)F)cc1 (configuration not stated) the results were KCNQ2 enhance inactive and KCNQ2 block inactive.
CCCOc1ccc(C(=O)NNC(=S)NC(=O)c2ccccc2)cc1 was read as KCNQ2 enhance 20.5, KCNQ2 block inactive, Kir21 conf inh inactive, HEK293 ctr inactive, CHO-K1 ctr inactive, KCNQ1 sel pot 3.3, KCNQ2 pot confirm inactive and Kir21 spec inactive.
COC(=O)CSc1[nH]c2ccc(F)cc2c1[N+](=O)[O-] was read as KCNQ2 enhance 6.37, KCNQ2 block inactive, Kir21 conf inh inactive, HEK293 ctr inactive, CHO-K1 ctr inactive, KCNQ1 sel pot inactive, KCNQ2 pot confirm 28.9, Kir21 spec inactive and KCNQ2 W236L MoA 38.1%.
COc1ccc(S(=O)(=O)Nc2c(O)ccc3ccccc23)cc1OC was read as KCNQ2 enhance 8.01, KCNQ2 block inactive, Kir21 conf inh inactive, HEK293 ctr inactive, CHO-K1 ctr 28.6, KCNQ1 sel pot 1.9, KCNQ2 pot confirm 23.1, Kir21 spec inactive and KCNQ2 W236L MoA inactive.
`COC(=O)c1ccc(CSc2nnc(Nc3ccc(C)cc3)s2)o1` gave KCNQ2 enhance inactive and KCNQ2 block inactive.
CCn1c(=O)c(C(=O)NCc2ccccn2)c(O)c2ccccc21 was read as KCNQ2 enhance 18.1, KCNQ2 block inactive, Kir21 conf inh inactive, HEK293 ctr inactive, CHO-K1 ctr inactive, KCNQ1 sel pot inactive, KCNQ2 pot confirm 35.4, Kir21 spec inactive and KCNQ2 W236L MoA inactive.
CCOC(=O)C1=C[C@]2(CC)CCCN3CCc4c(n1c1ccccc41)[C@@H]32 was read as KCNQ2 enhance 10, KCNQ2 block inactive, CHO-K1 ctr inactive, KCNQ1 sel pot 61, KCNQ2 pot confirm 39, Kir21 spec inactive and KCNQ2 W236L MoA inactive.
S=C(NCC1CCCO1)N1CCN(c2nc(-c3ccc(Cl)cc3)cs2)CC1 (configuration not stated) was read as KCNQ2 block inactive, Kir21 conf inh inactive and HEK293 ctr inactive.
COc1cc(C(=O)OCC(=O)NC2CCCC2)cc(NC(=O)c2ccco2)c1OC was read as KCNQ2 enhance 11, KCNQ2 block inactive, Kir21 conf inh inactive, HEK293 ctr inactive, CHO-K1 ctr inactive, KCNQ1 sel pot inactive, KCNQ2 pot confirm inactive and Kir21 spec inactive.
CN(C(=O)CSc1ncnc2sc(-c3ccccc3)cc12)C1CCS(=O)(=O)C1 (configuration not stated) was read as KCNQ2 enhance 19.8, KCNQ2 block inactive, Kir21 conf inh inactive, HEK293 ctr 448.0%, CHO-K1 ctr 0.0, KCNQ1 sel pot inactive, KCNQ2 pot confirm 76.3, Kir21 spec inactive and KCNQ2 W236L MoA inactive.
Screening COc1ccc(/C=C2/SC(=S)N(NS(=O)(=O)c3ccccc3)C2=O)cc1 returned KCNQ2 enhance inactive and KCNQ2 block inactive.
Screening COCCOc1cc(N2C(=O)CSCC2=O)c(Cl)cc1Cl returned KCNQ2 block inactive.
`Brc1ccc(OCc2ccccc2)c(CNCc2ccncc2)c1` gave KCNQ2 block inactive.
CC(=O)c1sc(Nc2cccc3ccccc23)nc1C was read as KCNQ2 block inactive.
COCCNC(=O)CN1C(=O)c2cccc3cccc1c23 was read as KCNQ2 enhance inactive and KCNQ2 block inactive.
Cc1cc(SCC(=O)NC2CCCCC2)nc2ccccc12 was read as KCNQ2 enhance inactive and KCNQ2 block inactive.
Cc1cccc(N(C(=O)c2csnn2)C(C(=O)NC2CCCC2)c2ccncc2)c1 (configuration not stated) was read as KCNQ2 block inactive.
CC(C)N1CN=C(Nc2nc3ccccc3o2)NC1 was read as KCNQ2 block inactive.
For COc1ccccc1NC(=O)Cc1csc(NC(=O)c2ccccc2)n1 the results were KCNQ2 enhance inactive and KCNQ2 block inactive.
For Cc1onc(-c2c(F)cccc2Cl)c1C(=O)c1ccc(F)cc1 the results were KCNQ2 block inactive.
`Cc1cc(C)cc(NC(=O)Cn2c(-c3ccccc3Cl)nc3ccccc32)c1` gave KCNQ2 enhance inactive and KCNQ2 block inactive.
Screening COc1cc(NC(=O)CSc2ncnc3sc4c(c23)CCC(C)C4)c(C(=O)O)cc1OC (configuration not stated) returned KCNQ2 enhance 19, KCNQ2 block inactive, Kir21 conf inh inactive, HEK293 ctr 417%, CHO-K1 ctr inactive, KCNQ1 sel pot 36, KCNQ2 pot confirm 94, Kir21 spec inactive and KCNQ2 W236L MoA inactive.
`COC(=O)/C(=N/Nc1ccc(C)cc1)N1CCCc2ccccc21` gave KCNQ2 block inactive.
CCn1c(=S)[nH]c2c(c1=O)C(C)(C)Cc1ccccc1-2 was read as KCNQ2 enhance 12.3, KCNQ2 block inactive, Kir21 conf inh inactive, HEK293 ctr 288.5%, CHO-K1 ctr 4.3, KCNQ1 sel pot inactive, KCNQ2 pot confirm 27.8, Kir21 spec inactive and KCNQ2 W236L MoA inactive.
Cc1cc(C)n(-c2ccc(S(N)(=O)=O)cc2[N+](=O)[O-])n1 was read as KCNQ2 enhance inactive and KCNQ2 block inactive.
`c1cncc(-c2nc3c(ccc4ccccc43)[nH]2)c1` gave KCNQ2 block inactive.
For O=C(NNC(=O)c1ccccc1OCc1ccc(F)cc1)c1ccncc1 the results were KCNQ2 enhance 6.1, KCNQ2 block inactive, Kir21 conf inh inactive, HEK293 ctr inactive, CHO-K1 ctr 23, KCNQ1 sel pot inactive, KCNQ2 pot confirm inactive and Kir21 spec inactive.
`O=C(CCC1CCCCC1)Nc1c2c(nn1-c1ccc(F)cc1)CS(=O)C2` (configuration not stated) gave KCNQ2 enhance 10.5, KCNQ2 block inactive, Kir21 conf inh inactive, HEK293 ctr inactive, CHO-K1 ctr inactive, KCNQ1 sel pot 19.2, KCNQ2 pot confirm 47.3, Kir21 spec inactive and KCNQ2 W236L MoA inactive.
For Cc1cc(C)n(CC(=O)N/N=C/c2cc(Br)cc([N+](=O)[O-])c2O)n1 the results were KCNQ2 enhance 6.9, KCNQ2 block inactive, Kir21 conf inh inactive, HEK293 ctr 65%, CHO-K1 ctr inactive, KCNQ1 sel pot inactive, KCNQ2 pot confirm 40, Kir21 spec inactive and KCNQ2 W236L MoA inactive.
Screening C/C(=N\O)C(=O)C(CN1CCCCC1)CN1CCCCC1 returned KCNQ2 enhance 6, KCNQ2 block inactive, Kir21 conf inh inactive, HEK293 ctr inactive, CHO-K1 ctr inactive, KCNQ1 sel pot 35, KCNQ2 pot confirm inactive and Kir21 spec inactive.
